Source: PubChem BioAssay (EPA / NIEHS)
Results filed as inconclusive are left out. Activity calls are given as the source filed them. How the source made its calls: active means hit-call score of the fitted dose curve at least 0.9, where 1 is the maximum; inconclusive means response in the unintended direction; inactive means score below 0.9.

Experiments:
[1] = biological target: human Constitutive Androstane Receptor (CAR), NR1I3 (gene 9970) (UniProt Q14994); assay: NVS_NR_hCAR_Antagonist: NovaScreen (NVS) Nuclear Receptor Binding Assay for human Constitutive Androstane Receptor Antagonism (CAR) (AID 2283344)
Summary of the method: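 Cell-free TR-FRET binding read 1 h after dosing, antagonist mode; loss of signal versus DMSO baseline. Primary screen in duplicate at a single 25 uM; actives retested in concentration series.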

[2] = biological target: Estrogen receptor (Homo sapiens) (UniProt P03372); assay: NVS_NR_hER: NovaScreen (NVS) Nuclear Receptor Binding Assay for human Estrogen Receptor (ER) (AID 2283348)
Summary of the method: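 Radioligand competitive displacement binding to estrogen receptor from MCF7 extract, cell-free; 18 h after dosing, scintillation read-out. Primary screen in duplicate at 25 uM; actives followed up in concentration series; loss of signal vs DMSO.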

[3] = biological target: Estrogen receptor (Homo sapiens) (UniProt P03372); assay: OT_ER_ERaERa_1440: Odyssey Thera (OT) 24-hour HEK293T Protein-Complementation Assay for Estrogen Receptor-alpha/-alpha Homodimer (AID 2283349);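 further: hits raise fluorescence above DMSO for agonists and antagonists alike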
Summary of the method: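 HEK293T cells stably expressing the human ER alpha ligand-binding domain (aa 310-547) as a homodimer PCA were dosed for 24 hours. Fluorescence intensity was read by laser scanning cytometry, and gain of signal was fitted relative to DMSO vehicle.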

[4] = biological target: Estrogen receptor (Homo sapiens) (UniProt P03372); assay: OT_ER_ERaERa_0480: Odyssey Thera (OT) 8-hour HEK293T Protein-Complementation Assay for Estrogen Receptor-alpha/-alpha Homodimer (AID 2283351);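 further: rise in fluorescence from reassembled reporter fragments on ERα LBD homodimer in nucleus or whole cell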
Summary of the method: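 The readout is complementation of fragments fused to the human ER alpha ligand-binding domain (aa 310-547), stably expressed in HEK293T cells. After 8 h of exposure, the increase in nuclear/cytoplasmic fluorescence was measured by laser scanning cytometry and fitted relative to DMSO.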

[5] = biological target: Androgen Receptor/SRC-1 Co-activator, AR (gene 367) (UniProt P10275); assay: OT_AR_ARSRC1_0960: Odyssey Thera (OT) 16-hour HEK293T Protein-Complementation Assay for Androgen Receptor/SRC-1 Co-activator (AID 2283353);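 further: actives raise the signal above DMSO so potency reflects increased AR and SRC-1 complex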
Summary of the method: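 HEK293T cells stably expressing AR and SRC-1 fused to Venus YFP fragments, imaged 16 h after dosing. Nuclear/cytoplasmic fluorescence ratio at 488 nm from at least 400 cells per image; gain of signal relative to DMSO.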

[6] = biological target: Androgen Receptor/SRC-1 Co-activator, AR (gene 367) (UniProt P10275); assay: OT_AR_ARSRC1_0480: Odyssey Thera (OT) 8-hour HEK293T Protein-Complementation Assay for Androgen Receptor/SRC-1 Co-activator (AID 2283354);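 further: hits raise the complementation signal above DMSO so AC50 marks enhancers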
Summary of the method: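 HEK293T cells stably expressing AR and SRC-1 fused to Venus YFP fragments, imaged 8 h after dosing. Complementation fluorescence scored as nuclear/cytoplasmic ratio at 488 nm in at least 400 cells per image; gain fitted versus DMSO.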

[7] = biological target: Retinoic acid receptor alpha (Homo sapiens) (UniProt P10276); assay: NVS_NR_hRAR_Antagonist: NovaScreen (NVS) Nuclear Receptor Binding Assay for human Retinoic Acid Alpha Receptor Antagonism (RAR) (AID 2283358)
Summary of the method: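 Cell-free TR-FRET binding assay with extracted human RARalpha in antagonist mode, read 2 h after dosing. Loss of signal was fitted relative to DMSO; the primary screen used 25 uM in duplicate, with concentration series on follow-up.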

[8] = biological target: Estrogen receptor (Homo sapiens) + Estrogen receptor beta (Homo sapiens) (UniProt P03372+Q92731); assay: OT_ER_ERaERb_0480: Odyssey Thera (OT) 8-hour HEK293T Protein-Complementation Assay for Estrogen Receptor-alpha/-beta Heterodimer (AID 2283352)
Summary of the method: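 Compound added to HEK293T cells carrying split-reporter-tagged ER-alpha and ER-beta LBDs, incubated 8 hours, then imaged by laser scanning cytometer. Signal rise in nucleus, or nucleus and cytoplasm, over vehicle was fitted in the positive direction.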

[9] = biological target: Estrogen receptor beta (Homo sapiens) (UniProt Q92731); assay: OT_ER_ERbERb_0480: Odyssey Thera (OT) 8-hour HEK293T Protein-Complementation Assay for Estrogen Receptor-beta/-beta Homodimer (AID 2283357);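 further: active means signal gain over DMSO baseline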
Summary of the method: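 Fluorescence intensity, nuclear for agonists and nuclear plus cytoplasmic for antagonists, was quantified by laser scanning cytometry versus vehicle after 8 h treatment. The cells were HEK293T stably carrying ER beta LBD fragment-complementation partners.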

[10] = biological target: Bile acid receptor (Homo sapiens) (UniProt Q96RI1); assay: NVS_NR_hFXR_Antagonist: NovaScreen (NVS) Nuclear Receptor Binding Assay for human Farnesoid X Receptor Antagonism (FXR) (AID 2283350)
Summary of the method: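 Cell-free TR-FRET ligand-binding read-out on human FXR (NR1H4) in antagonist mode, measured 1 h after dosing. Primary screen in duplicate at 25 uM, actives retested in concentration series; signal loss scored versus DMSO.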

[11] = biological target: Bile acid receptor (Homo sapiens) (UniProt Q96RI1); assay: NVS_NR_hFXR_Agonist: NovaScreen (NVS) Nuclear Receptor Binding Assay for human Farnesoid X Receptor Agonism (FXR) (AID 2283347)
Summary of the method: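 Cell-free TR-FRET binding assay with extracted human FXR protein, agonist format, read 1 h after dosing. Primary screen at 25 uM single concentration in duplicate, actives retested in concentration series; gain of signal versus DMSO.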

Measured: AC50

Sequence of Estrogen receptor (Homo sapiens) + Estrogen receptor beta (Homo sapiens) (P03372 whole entry, looked up): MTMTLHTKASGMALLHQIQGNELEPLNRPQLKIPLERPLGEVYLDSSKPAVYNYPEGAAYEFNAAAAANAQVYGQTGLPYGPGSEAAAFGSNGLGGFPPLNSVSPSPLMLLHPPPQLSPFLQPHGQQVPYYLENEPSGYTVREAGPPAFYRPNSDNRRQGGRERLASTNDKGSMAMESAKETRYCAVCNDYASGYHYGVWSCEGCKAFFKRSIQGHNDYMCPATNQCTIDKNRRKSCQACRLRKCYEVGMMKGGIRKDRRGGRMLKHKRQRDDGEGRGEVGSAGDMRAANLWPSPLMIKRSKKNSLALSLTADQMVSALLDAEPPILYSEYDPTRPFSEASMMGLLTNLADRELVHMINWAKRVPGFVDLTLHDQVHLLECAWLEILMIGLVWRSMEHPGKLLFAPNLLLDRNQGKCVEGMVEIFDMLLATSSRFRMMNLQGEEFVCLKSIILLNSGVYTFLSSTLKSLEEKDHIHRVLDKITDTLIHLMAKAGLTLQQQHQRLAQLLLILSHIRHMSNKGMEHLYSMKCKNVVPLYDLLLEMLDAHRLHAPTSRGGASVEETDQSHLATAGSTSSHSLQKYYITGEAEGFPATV
Sequence of Estrogen receptor (Homo sapiens) + Estrogen receptor beta (Homo sapiens) (Q92731 whole entry, looked up): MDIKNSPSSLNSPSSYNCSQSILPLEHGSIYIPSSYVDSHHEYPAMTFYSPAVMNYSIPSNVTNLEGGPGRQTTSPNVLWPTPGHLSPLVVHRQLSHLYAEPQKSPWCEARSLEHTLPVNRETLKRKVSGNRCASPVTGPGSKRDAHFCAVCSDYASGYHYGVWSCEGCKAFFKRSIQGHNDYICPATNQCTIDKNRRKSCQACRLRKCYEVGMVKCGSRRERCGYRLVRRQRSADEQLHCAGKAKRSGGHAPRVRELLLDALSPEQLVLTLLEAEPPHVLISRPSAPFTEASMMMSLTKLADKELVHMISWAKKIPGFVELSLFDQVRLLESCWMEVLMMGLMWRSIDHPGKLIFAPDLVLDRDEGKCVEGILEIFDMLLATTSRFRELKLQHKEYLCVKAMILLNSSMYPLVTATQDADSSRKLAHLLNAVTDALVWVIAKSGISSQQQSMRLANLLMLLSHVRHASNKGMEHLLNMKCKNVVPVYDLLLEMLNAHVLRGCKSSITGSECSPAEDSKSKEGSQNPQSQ
Sequence of Estrogen receptor (Homo sapiens) (P03372 whole entry, looked up, the tested form may be a part): as the sequence (P03372 whole entry, looked up) above
Sequence of Androgen Receptor/SRC-1 Co-activator, AR (gene 367) (P10275 whole entry, looked up, the tested form may be a part): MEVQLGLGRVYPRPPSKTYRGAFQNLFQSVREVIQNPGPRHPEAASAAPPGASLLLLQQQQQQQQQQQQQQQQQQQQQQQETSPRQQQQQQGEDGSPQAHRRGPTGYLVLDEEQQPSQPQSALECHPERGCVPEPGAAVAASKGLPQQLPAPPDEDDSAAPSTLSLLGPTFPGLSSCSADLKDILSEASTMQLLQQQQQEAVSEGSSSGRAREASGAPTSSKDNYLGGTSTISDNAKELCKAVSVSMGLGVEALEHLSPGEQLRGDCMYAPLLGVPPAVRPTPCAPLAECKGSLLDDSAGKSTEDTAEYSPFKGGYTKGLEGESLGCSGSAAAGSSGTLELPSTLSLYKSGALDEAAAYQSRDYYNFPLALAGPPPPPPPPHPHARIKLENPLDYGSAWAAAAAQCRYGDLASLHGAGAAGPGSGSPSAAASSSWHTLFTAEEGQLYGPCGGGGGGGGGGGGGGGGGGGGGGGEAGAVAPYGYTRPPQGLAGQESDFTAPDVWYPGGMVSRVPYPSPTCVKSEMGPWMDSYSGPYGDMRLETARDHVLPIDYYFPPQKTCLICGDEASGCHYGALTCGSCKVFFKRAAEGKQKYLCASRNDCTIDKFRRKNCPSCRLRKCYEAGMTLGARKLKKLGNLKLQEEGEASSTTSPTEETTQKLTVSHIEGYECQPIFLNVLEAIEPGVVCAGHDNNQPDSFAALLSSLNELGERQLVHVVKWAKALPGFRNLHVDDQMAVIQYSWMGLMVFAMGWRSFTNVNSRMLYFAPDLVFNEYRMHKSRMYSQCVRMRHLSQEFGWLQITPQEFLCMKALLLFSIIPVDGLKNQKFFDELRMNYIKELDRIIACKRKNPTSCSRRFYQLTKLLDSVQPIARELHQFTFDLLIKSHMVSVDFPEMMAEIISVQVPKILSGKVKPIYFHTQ
Sequence of human Constitutive Androstane Receptor (CAR), NR1I3 (gene 9970) (Q14994 whole entry, looked up): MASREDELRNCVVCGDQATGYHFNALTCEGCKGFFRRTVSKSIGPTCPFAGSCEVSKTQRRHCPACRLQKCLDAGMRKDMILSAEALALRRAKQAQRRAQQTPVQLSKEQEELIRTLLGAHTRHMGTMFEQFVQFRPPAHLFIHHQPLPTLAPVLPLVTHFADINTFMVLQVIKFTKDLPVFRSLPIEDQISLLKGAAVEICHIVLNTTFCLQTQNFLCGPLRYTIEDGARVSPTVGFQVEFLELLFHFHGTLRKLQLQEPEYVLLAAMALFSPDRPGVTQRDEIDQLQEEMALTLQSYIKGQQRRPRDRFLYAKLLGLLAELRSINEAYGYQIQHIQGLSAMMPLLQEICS
Sequence of Bile acid receptor (Homo sapiens) (Q96RI1 whole entry, looked up): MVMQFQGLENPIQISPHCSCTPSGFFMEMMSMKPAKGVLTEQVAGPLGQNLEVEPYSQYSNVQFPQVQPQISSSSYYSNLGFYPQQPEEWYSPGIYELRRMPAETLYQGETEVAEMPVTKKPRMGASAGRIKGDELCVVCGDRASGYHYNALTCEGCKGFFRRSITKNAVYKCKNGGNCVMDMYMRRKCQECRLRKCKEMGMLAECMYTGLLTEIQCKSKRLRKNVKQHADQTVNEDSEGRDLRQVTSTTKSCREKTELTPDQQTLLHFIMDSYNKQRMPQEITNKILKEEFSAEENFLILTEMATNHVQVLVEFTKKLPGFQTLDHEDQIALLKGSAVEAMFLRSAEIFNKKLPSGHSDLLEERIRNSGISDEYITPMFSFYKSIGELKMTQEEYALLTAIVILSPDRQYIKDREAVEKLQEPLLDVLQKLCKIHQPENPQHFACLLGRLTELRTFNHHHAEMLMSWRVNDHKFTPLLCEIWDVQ
Sequence of Estrogen receptor beta (Homo sapiens) (Q92731 whole entry, looked up, the tested form may be a part): as the sequence (Q92731 whole entry, looked up) above
Sequence of Retinoic acid receptor alpha (Homo sapiens) (P10276 whole entry, looked up): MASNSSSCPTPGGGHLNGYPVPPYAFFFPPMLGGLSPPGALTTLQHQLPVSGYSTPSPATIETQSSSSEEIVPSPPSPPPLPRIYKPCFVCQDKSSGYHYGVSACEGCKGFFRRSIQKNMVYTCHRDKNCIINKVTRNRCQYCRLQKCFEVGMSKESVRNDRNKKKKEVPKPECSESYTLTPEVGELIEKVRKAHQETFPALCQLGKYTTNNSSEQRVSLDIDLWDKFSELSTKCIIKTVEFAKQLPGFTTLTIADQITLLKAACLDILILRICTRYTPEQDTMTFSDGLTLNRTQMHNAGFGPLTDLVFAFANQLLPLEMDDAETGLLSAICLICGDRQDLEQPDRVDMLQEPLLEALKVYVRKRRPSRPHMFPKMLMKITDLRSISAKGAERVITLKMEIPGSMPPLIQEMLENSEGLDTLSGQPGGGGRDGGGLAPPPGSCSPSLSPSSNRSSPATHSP

O=S1OCC2C(CO1)C1(Cl)C(Cl)=C(Cl)C2(Cl)C1(Cl)Cl (stereo not given)
inactive: [1] | [2] | [3] | [4] | [7]
active: [5] 34.5 µM | [6] 31.8 µM

CNC(=O)Oc1ccccc1OC(C)C
inactive: [1] | [3] | [4] | [8] | [9]

CNC(=O)/C=C(\C)OP(=O)(OC)OC
inactive: [1] | [3] | [4] | [8] | [9]

O=C(O)CCCOc1ccc(Cl)cc1Cl
inactive: [1] | [5] | [6] | [9]

CCOc1nc(NC)nc(NC(=O)NS(=O)(=O)c2ccccc2C(=O)OC)n1
inactive: [1] | [2] | [10]

CNC(=O)Oc1cccc(N=CN(C)C)c1
inactive: [3] | [4] | [8] | [9]

N#CN
inactive: [3] | [4] | [8] | [9]

CCC(C)Nc1c([N+](=O)[O-])cc(C(C)(C)C)cc1[N+](=O)[O-] (stereo not given)
active: [8] 34.7 µM
inactive: [3] | [4] | [9]

Clc1ccccc1-c1nnc(-c2ccccc2Cl)nn1
inactive: [3] | [4] | [8] | [9]

CCC(C)(NC(=O)c1cc(Cl)c(C)c(Cl)c1)C(=O)CCl (stereo not given)
inactive: [3] | [4] | [8] | [9]

O=C1c2ccccc2C(=O)N1SC(Cl)(Cl)Cl
inactive: [1] | [3] | [4] | [8] | [9] | [7]

CCOC1Oc2ccc(OS(C)(=O)=O)cc2C1(C)C (stereo not given)
inactive: [3] | [4] | [8] | [5] | [6] | [9]

CCN(CC)C(=O)SCc1ccc(Cl)cc1
inactive: [3] | [10] | [4]

OCCOc1ccccc1
inactive: [11] | [3] | [4] | [9]

COC(=O)c1ccccc1CS(=O)(=O)NC(=O)Nc1nc(OC)cc(OC)n1
inactive: [11] | [2]
